Data reported in the supplement of paper PMC11732987, “Enantioselective OTUD7B fragment discovery through chemoproteomics screening and high-throughput optimisation” (Communications Chemistry, 2025).

Tests used:
Assay in all cases: log2 ratio of Biotin-Ahx-Ub-VS probe labelling (fragment/DMSO); higher = less target engagement (more negative = stronger competition), active = hit call of the paper (q ≤ 0.05, log2 ratio ≤ -1)
Conditions in all cases: compound concentration: 200 uM; treatment time: 3 h
[1] = molecular target: T1, USP19 (UniProt O94966)
T1 sequence (whole entry): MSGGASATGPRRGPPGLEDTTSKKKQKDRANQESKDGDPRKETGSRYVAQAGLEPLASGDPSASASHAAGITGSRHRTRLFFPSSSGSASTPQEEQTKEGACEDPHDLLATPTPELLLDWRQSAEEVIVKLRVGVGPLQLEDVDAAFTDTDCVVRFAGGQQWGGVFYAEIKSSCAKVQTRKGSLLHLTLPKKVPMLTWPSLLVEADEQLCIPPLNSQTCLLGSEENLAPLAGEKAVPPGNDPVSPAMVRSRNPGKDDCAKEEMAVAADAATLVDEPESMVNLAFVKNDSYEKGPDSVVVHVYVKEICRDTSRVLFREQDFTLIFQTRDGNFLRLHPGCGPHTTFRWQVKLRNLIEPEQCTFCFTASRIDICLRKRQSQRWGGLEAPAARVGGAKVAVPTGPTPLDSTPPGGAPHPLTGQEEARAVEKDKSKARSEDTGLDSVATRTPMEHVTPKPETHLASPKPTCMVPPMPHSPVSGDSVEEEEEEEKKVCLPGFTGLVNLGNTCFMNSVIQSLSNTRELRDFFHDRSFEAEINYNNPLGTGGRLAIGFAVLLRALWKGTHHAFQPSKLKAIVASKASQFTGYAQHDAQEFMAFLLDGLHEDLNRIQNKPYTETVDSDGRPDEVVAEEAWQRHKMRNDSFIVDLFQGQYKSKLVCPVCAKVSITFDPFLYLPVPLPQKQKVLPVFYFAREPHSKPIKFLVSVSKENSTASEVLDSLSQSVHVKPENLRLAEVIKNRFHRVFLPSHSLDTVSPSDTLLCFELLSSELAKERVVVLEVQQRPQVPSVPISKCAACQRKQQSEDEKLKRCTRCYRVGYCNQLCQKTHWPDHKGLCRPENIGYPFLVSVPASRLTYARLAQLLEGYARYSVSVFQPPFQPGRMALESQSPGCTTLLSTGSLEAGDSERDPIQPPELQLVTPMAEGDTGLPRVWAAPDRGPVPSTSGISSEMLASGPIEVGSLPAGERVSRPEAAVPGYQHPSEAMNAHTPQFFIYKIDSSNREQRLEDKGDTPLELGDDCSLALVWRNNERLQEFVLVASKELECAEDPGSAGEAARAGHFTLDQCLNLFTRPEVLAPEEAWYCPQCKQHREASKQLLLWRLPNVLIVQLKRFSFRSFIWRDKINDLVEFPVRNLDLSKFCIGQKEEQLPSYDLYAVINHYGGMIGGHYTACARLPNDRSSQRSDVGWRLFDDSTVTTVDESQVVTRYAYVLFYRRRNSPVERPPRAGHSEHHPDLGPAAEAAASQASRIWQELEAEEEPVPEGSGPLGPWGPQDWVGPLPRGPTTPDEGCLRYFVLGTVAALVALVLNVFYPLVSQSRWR
Procedure, shortened: (§1)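 Each value is an average log2 ratio of fragment to vehicle, tested by unpaired t-test. The underlying Spectronaut label-free quantities were global-median-normalised, and only proteins with ≥2 unique peptides were included. Triplicate HEK293T lysate samples (495 µg) were exposed to fragment at 200 µM or vehicle for 3 h, then to Biotin-Ahx-Ub-VS at 0.5 µM final for 1 h, before NeutrAvidin enrichment of labelled DUBs, LysC and trypsin digestion, and diaPASEF LC-MS/MS.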

[2] = molecular target: T2, USP22 (UniProt Q9UPT9)
T2 sequence (whole entry): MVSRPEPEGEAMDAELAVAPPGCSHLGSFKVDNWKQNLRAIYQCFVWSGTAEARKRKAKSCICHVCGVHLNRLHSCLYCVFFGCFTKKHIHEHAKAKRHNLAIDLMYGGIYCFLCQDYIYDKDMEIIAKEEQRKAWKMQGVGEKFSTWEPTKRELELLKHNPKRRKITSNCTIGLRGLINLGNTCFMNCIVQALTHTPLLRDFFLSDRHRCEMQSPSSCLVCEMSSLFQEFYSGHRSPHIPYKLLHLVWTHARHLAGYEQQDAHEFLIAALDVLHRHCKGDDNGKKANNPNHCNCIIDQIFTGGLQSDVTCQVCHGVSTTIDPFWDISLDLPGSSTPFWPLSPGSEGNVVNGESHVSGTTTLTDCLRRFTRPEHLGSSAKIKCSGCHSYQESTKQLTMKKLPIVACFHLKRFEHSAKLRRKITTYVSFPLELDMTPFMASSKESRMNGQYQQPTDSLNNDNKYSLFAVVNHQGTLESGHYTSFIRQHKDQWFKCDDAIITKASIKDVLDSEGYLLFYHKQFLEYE
Procedure, shortened: as §1

[3] = molecular target: USP24 (UniProt Q9UPU5)
Chain of USP24 (Q9UPU5 whole entry): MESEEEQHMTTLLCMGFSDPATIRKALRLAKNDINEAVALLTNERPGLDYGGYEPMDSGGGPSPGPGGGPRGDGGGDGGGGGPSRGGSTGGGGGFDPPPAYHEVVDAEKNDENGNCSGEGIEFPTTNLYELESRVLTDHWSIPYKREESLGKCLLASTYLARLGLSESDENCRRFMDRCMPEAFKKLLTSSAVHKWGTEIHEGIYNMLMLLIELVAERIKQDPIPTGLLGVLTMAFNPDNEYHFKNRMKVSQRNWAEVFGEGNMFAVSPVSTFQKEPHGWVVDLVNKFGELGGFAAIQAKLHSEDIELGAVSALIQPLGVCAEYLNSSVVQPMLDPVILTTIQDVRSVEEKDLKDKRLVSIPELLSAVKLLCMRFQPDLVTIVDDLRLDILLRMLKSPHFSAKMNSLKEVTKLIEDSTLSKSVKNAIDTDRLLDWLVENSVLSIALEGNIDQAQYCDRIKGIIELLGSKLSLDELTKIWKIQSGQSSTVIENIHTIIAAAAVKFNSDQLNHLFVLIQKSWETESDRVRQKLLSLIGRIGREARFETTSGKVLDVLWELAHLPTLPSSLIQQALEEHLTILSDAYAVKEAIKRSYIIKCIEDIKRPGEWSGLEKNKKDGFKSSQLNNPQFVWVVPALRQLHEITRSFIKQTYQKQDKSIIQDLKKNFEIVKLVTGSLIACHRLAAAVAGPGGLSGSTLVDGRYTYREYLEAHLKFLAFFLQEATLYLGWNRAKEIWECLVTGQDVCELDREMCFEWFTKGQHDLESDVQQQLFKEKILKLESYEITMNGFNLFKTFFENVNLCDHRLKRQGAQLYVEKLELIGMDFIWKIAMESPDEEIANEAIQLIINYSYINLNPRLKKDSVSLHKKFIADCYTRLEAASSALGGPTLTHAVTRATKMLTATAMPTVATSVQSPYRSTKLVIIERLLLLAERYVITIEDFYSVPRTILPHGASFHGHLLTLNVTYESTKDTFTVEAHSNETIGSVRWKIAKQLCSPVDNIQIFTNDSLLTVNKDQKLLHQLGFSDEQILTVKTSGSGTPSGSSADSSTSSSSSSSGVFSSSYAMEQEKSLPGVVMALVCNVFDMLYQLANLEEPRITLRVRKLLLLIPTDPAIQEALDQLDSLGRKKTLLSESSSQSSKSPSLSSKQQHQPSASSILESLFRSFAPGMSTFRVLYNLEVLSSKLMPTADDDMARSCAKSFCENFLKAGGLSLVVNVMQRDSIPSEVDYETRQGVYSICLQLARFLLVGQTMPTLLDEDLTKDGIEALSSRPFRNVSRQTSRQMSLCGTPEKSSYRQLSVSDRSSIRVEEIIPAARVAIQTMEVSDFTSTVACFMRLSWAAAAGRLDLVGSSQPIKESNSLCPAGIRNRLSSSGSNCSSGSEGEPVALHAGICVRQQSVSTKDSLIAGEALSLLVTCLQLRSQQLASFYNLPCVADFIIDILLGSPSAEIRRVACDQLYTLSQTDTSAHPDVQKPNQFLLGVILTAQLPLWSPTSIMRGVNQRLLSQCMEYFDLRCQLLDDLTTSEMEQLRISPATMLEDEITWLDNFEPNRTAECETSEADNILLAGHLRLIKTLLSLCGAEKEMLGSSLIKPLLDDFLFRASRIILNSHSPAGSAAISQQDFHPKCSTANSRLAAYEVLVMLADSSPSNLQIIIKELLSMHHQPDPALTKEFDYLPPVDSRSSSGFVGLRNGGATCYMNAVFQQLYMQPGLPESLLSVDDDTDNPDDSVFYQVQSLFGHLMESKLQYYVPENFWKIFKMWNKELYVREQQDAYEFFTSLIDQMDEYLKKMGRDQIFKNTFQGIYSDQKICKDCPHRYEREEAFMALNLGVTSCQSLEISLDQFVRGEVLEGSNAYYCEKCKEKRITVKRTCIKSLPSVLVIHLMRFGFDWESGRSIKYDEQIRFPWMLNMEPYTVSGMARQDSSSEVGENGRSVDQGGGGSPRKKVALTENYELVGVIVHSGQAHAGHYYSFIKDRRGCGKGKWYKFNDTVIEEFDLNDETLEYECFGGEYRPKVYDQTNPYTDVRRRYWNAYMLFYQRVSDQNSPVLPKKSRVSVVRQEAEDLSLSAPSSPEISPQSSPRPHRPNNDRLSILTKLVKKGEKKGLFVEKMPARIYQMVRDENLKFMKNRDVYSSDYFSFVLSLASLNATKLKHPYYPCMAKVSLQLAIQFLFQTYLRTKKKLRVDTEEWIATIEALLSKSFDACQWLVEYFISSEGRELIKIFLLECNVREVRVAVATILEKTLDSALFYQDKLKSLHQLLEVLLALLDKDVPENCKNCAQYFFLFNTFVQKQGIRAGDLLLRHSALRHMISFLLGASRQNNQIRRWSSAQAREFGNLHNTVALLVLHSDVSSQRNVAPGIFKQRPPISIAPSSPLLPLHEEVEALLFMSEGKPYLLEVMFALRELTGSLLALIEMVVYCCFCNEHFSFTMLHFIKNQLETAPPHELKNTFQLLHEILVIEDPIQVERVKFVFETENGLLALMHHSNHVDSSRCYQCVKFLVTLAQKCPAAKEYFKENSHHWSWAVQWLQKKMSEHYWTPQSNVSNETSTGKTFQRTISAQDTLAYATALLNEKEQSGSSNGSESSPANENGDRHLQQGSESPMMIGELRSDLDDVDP
Procedure, shortened: as §1

[4] = molecular target: T3, USP25 (UniProt Q9UHP3)
T3 sequence (whole entry): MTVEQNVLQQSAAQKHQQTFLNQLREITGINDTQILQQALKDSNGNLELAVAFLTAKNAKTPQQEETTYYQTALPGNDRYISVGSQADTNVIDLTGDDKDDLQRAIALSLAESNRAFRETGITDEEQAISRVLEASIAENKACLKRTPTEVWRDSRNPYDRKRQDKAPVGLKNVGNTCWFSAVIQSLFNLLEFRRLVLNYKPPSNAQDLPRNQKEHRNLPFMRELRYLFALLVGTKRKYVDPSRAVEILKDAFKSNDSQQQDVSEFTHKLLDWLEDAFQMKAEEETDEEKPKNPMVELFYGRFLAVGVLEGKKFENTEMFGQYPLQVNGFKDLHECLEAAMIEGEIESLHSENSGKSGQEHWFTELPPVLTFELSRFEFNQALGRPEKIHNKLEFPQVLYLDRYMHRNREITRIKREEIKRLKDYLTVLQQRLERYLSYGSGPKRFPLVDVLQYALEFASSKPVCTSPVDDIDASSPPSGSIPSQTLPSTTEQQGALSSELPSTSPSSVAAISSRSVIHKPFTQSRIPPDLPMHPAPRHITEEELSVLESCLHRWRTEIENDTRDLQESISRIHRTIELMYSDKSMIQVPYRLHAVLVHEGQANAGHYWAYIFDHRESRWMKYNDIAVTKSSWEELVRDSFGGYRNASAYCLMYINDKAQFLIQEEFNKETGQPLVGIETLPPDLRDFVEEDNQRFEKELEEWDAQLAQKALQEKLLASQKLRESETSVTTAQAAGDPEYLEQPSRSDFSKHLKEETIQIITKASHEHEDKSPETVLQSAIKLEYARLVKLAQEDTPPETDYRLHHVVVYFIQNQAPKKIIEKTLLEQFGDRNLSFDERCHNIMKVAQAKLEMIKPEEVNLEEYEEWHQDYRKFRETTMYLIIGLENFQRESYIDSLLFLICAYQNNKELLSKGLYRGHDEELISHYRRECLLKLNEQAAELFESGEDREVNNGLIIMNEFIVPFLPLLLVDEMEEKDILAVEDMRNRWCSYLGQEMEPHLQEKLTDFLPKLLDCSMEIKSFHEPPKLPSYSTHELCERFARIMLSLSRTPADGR
Procedure, shortened: as §1

[5] = molecular target: T4, USP28 (UniProt Q96RU2)
T4 sequence (whole entry): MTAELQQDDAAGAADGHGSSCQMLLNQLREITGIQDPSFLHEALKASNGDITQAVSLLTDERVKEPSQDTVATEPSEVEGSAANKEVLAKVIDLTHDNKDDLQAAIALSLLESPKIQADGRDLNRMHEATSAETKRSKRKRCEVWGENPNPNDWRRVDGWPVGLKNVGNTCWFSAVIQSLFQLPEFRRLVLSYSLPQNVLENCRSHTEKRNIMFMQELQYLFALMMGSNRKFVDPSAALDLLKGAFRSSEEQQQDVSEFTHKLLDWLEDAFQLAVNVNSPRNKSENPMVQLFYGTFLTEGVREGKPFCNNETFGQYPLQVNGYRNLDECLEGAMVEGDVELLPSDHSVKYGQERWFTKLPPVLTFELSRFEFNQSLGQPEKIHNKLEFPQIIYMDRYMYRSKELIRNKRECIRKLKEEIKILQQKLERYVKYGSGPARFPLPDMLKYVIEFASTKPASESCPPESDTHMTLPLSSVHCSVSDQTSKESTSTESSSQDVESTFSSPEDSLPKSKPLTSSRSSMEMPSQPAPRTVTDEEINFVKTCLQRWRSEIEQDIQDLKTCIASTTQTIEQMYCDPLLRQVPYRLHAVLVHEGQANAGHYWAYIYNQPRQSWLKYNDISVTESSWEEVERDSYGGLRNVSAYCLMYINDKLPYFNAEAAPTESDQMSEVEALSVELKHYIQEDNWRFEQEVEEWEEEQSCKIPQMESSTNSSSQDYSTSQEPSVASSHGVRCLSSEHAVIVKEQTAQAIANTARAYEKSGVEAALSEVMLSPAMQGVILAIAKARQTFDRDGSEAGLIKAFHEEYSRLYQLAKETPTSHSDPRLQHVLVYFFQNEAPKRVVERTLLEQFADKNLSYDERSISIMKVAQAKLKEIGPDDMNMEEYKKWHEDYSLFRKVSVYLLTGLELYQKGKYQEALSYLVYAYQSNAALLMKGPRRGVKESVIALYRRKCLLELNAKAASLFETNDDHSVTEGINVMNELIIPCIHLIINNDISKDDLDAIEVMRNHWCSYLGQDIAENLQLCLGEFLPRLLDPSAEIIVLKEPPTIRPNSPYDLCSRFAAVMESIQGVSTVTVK
Procedure, shortened: as §1

Measured: log2 ratio of Biotin-Ahx-Ub-VS probe labelling

Cc1nc(CN2CCN(C(=O)CCl)CC2)cs1
inactive: [1] -0.347 | [2] -0.169 | [3] -0.513 | [4] -0.212 | [5] -0.543
